{"source": "PubChem BioAssay AID588350", "about": "(The Scripps Research Institute Molecular Screening Center, 2011)", "note": "The whole screen tested about 1,900 compounds, of which about 1,200 (63%) were called active.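 The calls were made as follows: active = mean activation above the mean of solvent-only control wells plus 3 SD (cut at about 22% in these data); inactive = the rest.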 So high a share suggests a set chosen from earlier hits. Only a sample is shown.", "data": [{"test": "frataxin GAA30 reporter activation – cell-based, luminescence, HEK293, lucGAA30, triplicate, counter-screen for GAA850 frataxin promoter activator project, confirmation (AID 588350);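 also: counterscreen of GAA850 promoter hits where activity marks nonselective or luminescence artifacts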", "settings": "HEK293 lucGAA30 FXN promoter luciferase, 24 h; at 6 µM; stronger effect = higher value; DMSO = 0%, 5 µM ipriflavone = 100%", "values": [{"smiles": "O=C(CC1NCCc2ccccc21)Nc1cccc(Cl)c1", "note": "(stereo not drawn)", "activation": "69% (active)"}, {"smiles": "CC[C@]1(C(=O)OC)[C@H]2C(=O)N(Cc3ccccc3)C(=O)[C@H]2[C@H]2CN=C(SCc3ccc(C#N)cc3)N21", "activation": "23.6% (active)"}, {"smiles": "Nc1ccc(C(=O)Nc2ccccc2N)cc1", "activation": "54.8% (active)"}, {"smiles": "Cc1ccc2cc(/C=N/Nc3ccc(C(=O)O)cc3)c(Cl)nc2c1", "activation": "109% (active)"}, {"smiles": "CCc1ccc(N(C(=O)c2csnn2)C(C(=O)NC2CCCCC2)c2ccncc2)cc1", "note": "(stereo not drawn)", "activation": "26.5% (active)"}, {"smiles": "Cn1c(=O)n(C)c2cc(S(=O)(=O)N3CCCc4ccccc43)ccc21", "activation": "1.6% (inactive)"}, {"smiles": "COc1cc(C#Cc2ccc3cc(CCCO)oc(=O)c3c2)cc(OC)c1", "activation": "7.14% (inactive)"}, {"smiles": "O=C(CSc1cccc2cccnc12)N/N=C/c1cccnc1", "activation": "-15.3% (inactive)"}, {"smiles": "CC1(Cc2cccc(C#N)c2)C(=O)Nc2ccc(-c3cccc(C(F)(F)F)c3)cc21", "note": "(stereo not drawn)", "activation": "10.6% (inactive)"}, {"smiles": "COc1ccc(-c2nnc(SCC(=O)c3cccs3)o2)c(OC)c1", "activation": "88.6% (active)"}, {"smiles": "COc1ccc(N(CCC#N)S(=O)(=O)c2ccc(Cl)cc2)cc1", "activation": "11.8% (inactive)"}, {"smiles": "CCCCNC(=O)N(O)C1N(/N=C/c2ccccc2O)C(=S)SC1(C)C", "note": "(stereo not drawn)", "activation": "26.7% (active)"}, {"smiles": "O=c1oc2ccccc2cc1-c1csc(Nc2ccc(O)cc2)n1", "activation": "148% (active)"}, {"smiles": "CCN(C[C@H]1N[C@@](CC)(C(=O)OC)[C@H]2C(=O)N(Cc3ccccc3)C(=O)[C@@H]12)S(=O)(=O)c1ccc(C(F)(F)F)cc1", "activation": "22.6% (active)"}, {"smiles": "O=c1[nH]cnc2c1c(-c1ccccc1)cn2-c1ccc(F)cc1", "activation": "11.4% (inactive)"}, {"smiles": "O=C(COc1ccc(Cl)cc1Cl)NCCCNC(=O)c1cnccn1", "activation": "11.8% (inactive)"}, {"smiles": "Cc1cc(C)n2nc(CNS(=O)(=O)c3c(F)c(F)c(F)c(F)c3F)nc2n1", "activation": "21.4% (inactive)"}, {"smiles": "CCC1(CC)Cc2ccccc2-c2nc(CCl)[nH]c(=O)c21", "activation": "-4.18% (inactive)"}, {"smiles": "CC(C)(C)C(=O)c1cnc(Nc2ccccc2)s1", "activation": "126% (active)"}, {"smiles": "C=C1c2c(Cl)ccc(O)c2C(O)=C2C(=O)[C@]3(O)C(O)=C(C(N)=O)C(=O)[C@@H](N(C)C)[C@@H]3[C@@H](O)C12", "note": "(stereo partly drawn)", "activation": "18.7% (inactive)"}, {"smiles": "Cc1noc(C)c1-c1ccc2ncnc(NC(C)c3ccco3)c2c1", "note": "(stereo not drawn)", "activation": "40.9% (active)"}, {"smiles": "CCOC(=O)c1cc2cc(C)ccc2[nH]1", "activation": "74.2% (active)"}, {"smiles": "COc1ccc(NC(=O)CSc2nc(SC)ns2)c(OC)c1", "activation": "119% (active)"}, {"smiles": "CSc1nc(N)c(C#N)c(-c2ccccc2Cl)c1C#N", "activation": "25.8% (active)"}, {"smiles": "COc1ccc(-c2csc(Cc3nc(O)cs3)n2)cc1", "activation": "-53.3% (inactive)"}, {"smiles": "Fc1ccccc1/C=N/Nc1cc(N2CCCCC2)ncn1", "activation": "118% (active)"}, {"smiles": "COc1ccc(/C=C/C(=O)Nc2ccc(C34CC5CC(CC(O)(C5)C3)C4)cc2)cc1OC", "activation": "64.1% (active)"}, {"smiles": "CN(C)S(=O)(=O)c1ccc2oc(SCC(=O)Nc3ccccc3F)nc2c1", "activation": "127% (active)"}, {"smiles": "CCCNC(=O)c1c(Cl)cnn1-c1ccc(C)cc1", "activation": "108% (active)"}, {"smiles": "c1ccc(-c2cc(-c3ccccc3)[nH]n2)cc1", "activation": "129% (active)"}, {"smiles": "N#CCSc1nc2ccccc2c(=O)n1-c1ccccc1", "activation": "16.1% (inactive)"}, {"smiles": "Cc1cc(OCc2cc(C(=O)NCc3cc(C(C)C)no3)no2)cc(C)c1Cl", "activation": "110% (active)"}, {"smiles": "CN(C)C(=S)N=c1ssc(=S)n1Cc1ccco1", "activation": "12.5% (inactive)"}, {"smiles": "CCOc1ccc(N2C(=O)CC(N(CCc3ccc(OC)c(OC)c3)C(=S)Nc3ccccc3)C2=O)cc1", "note": "(stereo not drawn)", "activation": "-9.82% (inactive)"}, {"smiles": "Cc1cc(=O)oc(C)c1C(=O)NCc1ccc(F)cc1", "activation": "14.5% (inactive)"}, {"smiles": "CC1(C(=O)N/N=C/c2cc3c(cc2Br)OCO3)CC1(Br)Br", "note": "(stereo not drawn)", "activation": "30.7% (active)"}, {"smiles": "O=C(Nc1ccc2c(c1)OCCO2)c1cnccn1", "activation": "87.7% (active)"}, {"smiles": "CCCCc1ccc(NC(=S)N2CCCC(CO)C2)cc1", "note": "(stereo not drawn)", "activation": "102% (active)"}]}]}
